Reference: PubChem BioAssay AID1159580 (chemical genetic matrix, 2015)
The campaign covered roughly 5,500 compounds. About 2,000 (36%) were called active. About 18% were inconclusive and are not listed. No stated cut-off is given here; in the data, active means normalized growth mostly below about 0.91 (no sharp cut-off); inconclusive means no clear call, values can overlap the other calls; inactive means mostly above about 0.92. This is one part of the list.

Assay: chemical genetic growth profiling, strain panel (AID 1159580);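 further: tested at 20 µM; growth read once vehicle control cultures reached saturation at 30 °C; 1 = growth at the plate median or of vehicle wells; lower values mean less growth of the strain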
Details: growth OD

Measured: normalized growth

C=NC(C(=O)NC1C(=O)N2C1SC(C)(C)C2C(=O)O)c1ccccc1 (configuration not stated)
inactive: S. cerevisiae deletion strains, locus YJR075W, strain HOC1, active compounds read low 0.991 | S. cerevisiae deletion strains, locus YKL009W, strain mrt4, active compounds read low 1.02 | S. cerevisiae deletion strains, locus YKL068W, active compounds read low 1.02 | S. cerevisiae deletion strains, locus YKL085W, strain MDH1 (second series), active compounds read low 1.04 | S. cerevisiae deletion strains, locus YKL085W, strain MDH1, active compounds read low 1.04 | S. cerevisiae deletion strains, locus YKL160W, strain elf1, active compounds read low 0.98 | S. cerevisiae deletion strains, locus YKL190W, strain CNB1, active compounds read low 1.01 | S. cerevisiae deletion strains, locus YKR001C, strain vps1, active compounds read low 1.02 | S. cerevisiae deletion strains, locus YKR026C, strain gcn3, active compounds read low 0.999 | S. cerevisiae deletion strains, locus YKR091W, strain srl3, active compounds read low 0.999 | S. cerevisiae deletion strains, locus YLL001W, strain dnm1, active compounds read low 0.943 | S. cerevisiae deletion strains, locus YLL026W, active compounds read low 1.01 | S. cerevisiae deletion strains, locus YLL041C, strain sdh2, active compounds read low 0.996 | S. cerevisiae deletion strains, locus YLR027C, strain aat2, active compounds read low 1.02 | S. cerevisiae deletion strains, locus YLR039C, strain RIC1, active compounds read low 1.03 | S. cerevisiae deletion strains, locus YLR058C, strain SHM2, active compounds read low 1.01 | S. cerevisiae deletion strains, locus YLR102C, strain apc9, active compounds read low 1.02 | S. cerevisiae deletion strains, locus YLR113W, strain HOG1, active compounds read low 1.01 | S. cerevisiae deletion strains, locus YLR221C, strain rsa3, active compounds read low 1.06 | S. cerevisiae deletion strains, locus YLR258W, strain gsy2, active compounds read low 1.01 | S. cerevisiae deletion strains, locus YLR262C, strain YPT6 (second series), active compounds read low 1.01 | S. cerevisiae deletion strains, locus YLR262C, strain YPT6, active compounds read low 1.06 | S. cerevisiae deletion strains, locus YLR268W, strain sec22, active compounds read low 1.01 | S. cerevisiae deletion strains, locus YLR320W, strain mms22, active compounds read low 1.07 | S. cerevisiae deletion strains, locus YLR330W, strain CHS5, active compounds read low 1.01 | S. cerevisiae deletion strains, locus YLR342W, strain FKS1 (second series), active compounds read low 1.03 | S. cerevisiae deletion strains, locus YLR342W, strain FKS1, active compounds read low 1.02 | S. cerevisiae deletion strains, locus YLR357W, strain rsc2, active compounds read low 0.912 | S. cerevisiae deletion strains, locus YLR370C, strain arc18, active compounds read low 1.01 | S. cerevisiae deletion strains, locus YLR371W, strain rom2, active compounds read low 1.02 | S. cerevisiae deletion strains, locus YLR384C, strain iki3, active compounds read low 0.999 | S. cerevisiae deletion strains, locus YLR418C, strain cdc73, active compounds read low 1.02 | S. cerevisiae deletion strains, locus YML016C, strain PPZ1, active compounds read low 1.01 | S. cerevisiae deletion strains, locus YML032C, strain rad52, active compounds read low 1.02 | S. cerevisiae deletion strains, locus YML120C, strain ndi1, active compounds read low 0.972 | S. cerevisiae deletion strains, locus YML124C, strain tub3, active compounds read low 1.01 | S. cerevisiae deletion strains, locus YMR058W, strain fet3, active compounds read low 0.987 | S. cerevisiae deletion strains, locus YMR078C, strain ctf18, active compounds read low 1.01 | S. cerevisiae deletion strains, locus YMR125W, strain sto1, active compounds read low 0.929 | S. cerevisiae deletion strains, locus YMR129W, active compounds read low 1 | S. cerevisiae deletion strains, locus YMR205C, strain PFK2, active compounds read low 0.982 | S. cerevisiae deletion strains, locus YMR223W, strain ubp8, active compounds read low 1.02 | S. cerevisiae deletion strains, locus YMR231W, strain pep5, active compounds read low 1.01 | S. cerevisiae deletion strains, locus YMR263W, strain SAP30, active compounds read low 1.01 | S. cerevisiae deletion strains, locus YMR307W, strain GAS1, active compounds read low 0.993 | S. cerevisiae deletion strains, locus YNL067W, strain RPL9B, active compounds read low 0.996 | S. cerevisiae deletion strains, locus YNL071W, strain lat1, active compounds read low 0.998 | S. cerevisiae deletion strains, locus YNL128W, strain TEP1, active compounds read low 1 | S. cerevisiae deletion strains, locus YNL153C, strain GIM3, active compounds read low 1.01 | S. cerevisiae deletion strains, locus YNL183C, strain NPR1, active compounds read low 0.944 | S. cerevisiae deletion strains, locus YNL209W, strain ssb2, active compounds read low 0.994 | S. cerevisiae deletion strains, locus YNL233W, strain BNI4, active compounds read low 1.02 | S. cerevisiae deletion strains, locus YNL248C, strain rpa49, active compounds read low 0.975 | S. cerevisiae deletion strains, locus YNL250W, strain rad50, active compounds read low 1.01 | S. cerevisiae deletion strains, locus YNL271C, strain bni1, active compounds read low 1.02 | S. cerevisiae deletion strains, locus YNL298W, strain CLA4, active compounds read low 1.02 | S. cerevisiae deletion strains, locus YNL307C, strain MCK1, active compounds read low 1.02 | S. cerevisiae deletion strains, locus YNL322C, strain KRE1 (second series), active compounds read low 0.991 | S. cerevisiae deletion strains, locus YNL322C, strain KRE1, active compounds read low 1.01 | S. cerevisiae deletion strains, locus YNR049C, strain mso1, active compounds read low 0.998 | S. cerevisiae deletion strains, locus YNR052C, strain pop2, active compounds read low 1.02 | S. cerevisiae deletion strains, locus YOL006C, strain TOP1, active compounds read low 1.05 | S. cerevisiae deletion strains, locus YOL012C, strain htz1 0.974 | S. cerevisiae deletion strains, locus YOL147C, strain pex11, active compounds read low 1.01 | S. cerevisiae deletion strains, locus YOR001W, strain rrp6, active compounds read low 1.03 | S. cerevisiae deletion strains, locus YOR061W, strain CKA2, active compounds read low 1.02 | S. cerevisiae deletion strains, locus YOR069W, strain VPS5, active compounds read low 1.01 | S. cerevisiae deletion strains, locus YOR070C, strain gyp1, active compounds read low 1.03 | S. cerevisiae deletion strains, locus YOR080W, strain dia2, active compounds read low 1 | S. cerevisiae deletion strains, locus YOR083W, strain WHI5, active compounds read low 0.989 | S. cerevisiae deletion strains, locus YOR106W, strain vam3, active compounds read low 0.947 | S. cerevisiae deletion strains, locus YOR136W, strain idh2, active compounds read low 1.02 | S. cerevisiae deletion strains, locus YOR144C, strain elg1, active compounds read low 1.01 | S. cerevisiae deletion strains, locus YOR184W, strain ser1, active compounds read low 1.05 | S. cerevisiae deletion strains, locus YOR231W, strain MKK1, active compounds read low 1 | S. cerevisiae deletion strains, locus YOR265W, strain rbl2, active compounds read low 1 | S. cerevisiae deletion strains, locus YOR270C, strain vph1, active compounds read low 0.993 | S. cerevisiae deletion strains, locus YOR290C, strain snf2, active compounds read low 0.95 | S. cerevisiae deletion strains, locus YOR316C, strain cot1, active compounds read low 1.01 | S. cerevisiae deletion strains, locus YPL051W, strain arl3, active compounds read low 1 | S. cerevisiae deletion strains, locus YPL055C, strain LGE1, active compounds read low 1.02 | S. cerevisiae deletion strains, locus YPL078C, strain atp4, active compounds read low 0.957 | S. cerevisiae deletion strains, locus YPL106C, strain sse1, active compounds read low 0.983 | S. cerevisiae deletion strains, locus YPL240C, strain hsp82, active compounds read low 1.01 | S. cerevisiae deletion strains, locus YPL241C, strain CIN2, active compounds read low 1.01 | S. cerevisiae deletion strains, locus YPL256C, strain CLN2, active compounds read low 0.994 | S. cerevisiae deletion strains, locus YPR119W, strain clb2, active compounds read low 1 | S. cerevisiae deletion strains, locus YPR141C, strain kar3, active compounds read low 1.01 | S. cerevisiae deletion strains, locus YPR163C, strain tif3, active compounds read low 1.02 | S. cerevisiae deletion strains, locus YPR167C, strain met16, active compounds read low 1.02 | S. cerevisiae deletion strains, strain wtn01, active compounds read low 1.01 | S. cerevisiae strains, strain wild type, active compounds read low 1.01
